# Bioassay records from PubChem BioAssay.
# FBW7 act – FBW7 E3 ligase activators, primary screen, biochemical, AlphaScreen, human; F-box/WD repeat-containing protein 7 (Homo sapiens), Q969H0; AlphaScreen FBW7–phospho-cyclin E peptide binding, activator screen; normalized activity (activation), % at 26.1 µM; 650,000 compounds, 0.13% hits; AID 1259310, 2017; in the data active means normalized activity above about 1.9%;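 further: purified mutant Fbw7 with reduced substrate affinity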
# Target sequence (Q969H0 whole entry, looked up): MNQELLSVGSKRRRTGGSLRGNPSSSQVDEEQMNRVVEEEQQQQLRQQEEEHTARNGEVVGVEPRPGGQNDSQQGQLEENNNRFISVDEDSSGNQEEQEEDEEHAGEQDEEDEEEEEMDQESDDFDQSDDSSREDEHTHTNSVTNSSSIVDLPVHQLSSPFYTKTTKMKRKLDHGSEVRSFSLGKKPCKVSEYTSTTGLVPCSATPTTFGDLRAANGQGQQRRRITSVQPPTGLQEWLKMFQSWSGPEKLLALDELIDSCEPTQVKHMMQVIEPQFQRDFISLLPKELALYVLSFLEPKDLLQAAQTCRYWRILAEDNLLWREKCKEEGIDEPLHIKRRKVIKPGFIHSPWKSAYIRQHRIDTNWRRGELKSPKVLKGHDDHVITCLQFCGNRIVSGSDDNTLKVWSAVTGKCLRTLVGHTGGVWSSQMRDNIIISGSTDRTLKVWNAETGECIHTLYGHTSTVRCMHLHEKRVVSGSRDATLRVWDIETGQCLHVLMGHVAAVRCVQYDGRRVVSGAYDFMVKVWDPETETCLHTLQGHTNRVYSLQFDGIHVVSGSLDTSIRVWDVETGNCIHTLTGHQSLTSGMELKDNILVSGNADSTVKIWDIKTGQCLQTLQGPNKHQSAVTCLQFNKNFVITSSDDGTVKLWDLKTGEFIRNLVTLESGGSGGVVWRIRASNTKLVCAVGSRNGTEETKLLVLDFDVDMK
# MITF primary – MITF inhibitors, primary screen, biochemical, AlphaScreen, human; Microphthalmia-associated transcription factor (Homo sapiens), O75030; AlphaScreen MITF homodimerization, bead proximity signal; inhibition, % at 2.6 µM; 650,000 compounds, 0.91% hits; in the data active means inhibition above about 50%;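 further: 0% = vehicle wells with protein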
# GPR151 ag – activators of human GPR151, primary screen, cell-based, PathHunter beta-arrestin, luminescence | 650,000 compounds, 1% hits | PathHunter beta-arrestin GPR151 cells | activation, % at 11.2 µM; in the data active means activation above about 4.9%;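 further: 0% = median of compound wells and 100% = cells with positive control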
# TEAD-YAP inh – TEAD-YAP interaction inhibition, primary screen, TEAD-YAP interaction inhibitor project, luminescence, HEK-TIYL cells. TEAD-Gal4/YAP UAS-luciferase luminescence. inhibition, % at 9.12 µM. 640,000 compounds, 1.4% hits. AID 1259422, 2018; in the data active means inhibition above about 32%;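 further: 0% = median of test compound wells and 100% = reference inhibitor wells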
# * = called active by the depositor; ! = not active in a repeat. A selection: hits, their analogues and other compounds. The true share with any hit is near 3.5%.
SMILES,FBW7 act,MITF primary,GPR151 ag,TEAD-YAP inh
CN(C(=O)CN1N=C(C(C)(C)C)Cn2c(cc3ccccc32)C1=O)C1CCS(=O)(=O)C1 (stereo unspecified),-0.1,2.6,1.5,-2.8
CC(C)Oc1cccc(CN(C)C(=O)Nc2ccc(-c3cn[nH]c3)cc2)c1,-0.6,-6.9,1.0,6.1
Cc1ccc(/C=C/c2ccncc2)cc1,0.0,-5.0,-5.9,51.2*
COc1cccc(CN2CCN(S(C)(=O)=O)CC2)c1,0.1,-3.9,0.7,11.8
Clc1ccccc1CCNc1ncnc2ccccc12,-0.3,10.7,-0.1,34.9*
OCCN(CCO)CC(O)COc1ccc(C23CC4CC(CC(C4)C2)C3)cc1 (stereo unspecified),0.0,4.0,-0.4,55.9*
N#CC1=C(N)Oc2cc(N)ccc2C1c1cccnc1 (stereo unspecified),-0.3,-5.4,0.4,2.8
Cc1cccc(-n2ncc3c(Nc4cc(C)ccc4C)ncnc32)c1,0.1,-5.2,-1.6,44.7*
COc1cc(OC)nc(CN2CCN(Cc3ccc(Cl)cc3S(C)(=O)=O)CC2)n1,0.0,9.0,-1.0,6.5
CC(=O)Nc1cccc(-c2cccc3cnc(Nc4ccc(-n5cnc(C)n5)cc4)nc23)c1,0.4,20.6,-0.7,56.5*
CCCN(CCC)S(=O)(=O)c1ccc(C)c(C)c1,0.7,3.6,-1.4,0.8
Cc1ccsc1/C=N/Nc1ccc(C(=O)O)cc1,-0.1,1.1,-6.4,49.1*
Clc1ccc(-c2cc3c(nn2)Nc2ccccc2N3)cc1,0.2,7.8,-5.3,85.7*
CC(C)S(=O)(=O)C1=NSC2=NC(=O)/C(=C\c3ccc(Br)o3)C(=N)N21,-1.1,84.2*,-0.1,8.3
Cc1cccc(NC(=O)c2c(NC(=O)Cc3ccccc3)sc3c2CCCCC3)c1,-0.1,-4.7,2.6,-3.7
O=C(CCOc1ccccc1)N1CCN(c2nc3ccccc3s2)CC1,0.8,12.2,-0.6,10.2
CCOc1ccc(NC(=O)CC2Sc3ccccc3NC2=O)c([N+](=O)[O-])c1 (stereo unspecified),0.0,-11.4,-1.1,52.4*
CC(C)OC(=O)c1c(NC(=O)c2cnn3c(C(F)(F)F)cc(-c4ccc(Br)cc4)nc23)sc2c1CCCC2,0.1,-3.4,0.1,9.4
Cc1ccc(C(=O)N/N=C/c2ccc(O)c(O)c2O)c(C)c1,-1.1,57.3*,0.0,-15.9
CCOc1ccc(CN(CCc2ccc3c(c2)OCO3)Cc2cc(OC)c(OC)cc2OC)cc1,-0.2,45.1,-0.1,-2.5
O=[N+]([O-])c1ccc(OCC(O)CN2CCCC2)cc1 (stereo unspecified),-0.1,-4.1,-0.9,9.3
COc1ccc([C@@H]2CCN(C(=O)c3cc(F)cc(F)c3)C[C@H]2O)cc1,0.1,-8.4,-0.5,-8.6
N#Cc1cnc(SCc2cc(=O)n3ccccc3n2)nc1N,16.4*,3.2,-0.1,-8.8
O=C(CCCc1nc(-c2ccc(Cl)cc2)no1)NC1CCCC1,-0.1,-11.2,1.0,33.9*
COc1ccc(C2CC(=O)C3=C(C2)NC(C)=C(C(=O)OC2CCCC2)C3c2ccccc2F)cc1OC (stereo unspecified),0.0,-15.6,-0.6,47.9*
SMILES,FBW7 act,MITF primary,GPR151 ag,TEAD-YAP inh
COc1cccc(/C=N/Nc2cccc3cccnc23)c1,-0.3,14.8,-4.1,44.0*
COc1cc2c(cc1NC(=O)c1ccccc1Cl)oc1ccccc12,0.1,-13.9,0.2,-41.3
Cc1cc(C)n(-c2nc(-c3ccc(Br)cc3)cs2)n1,0.2,-8.5,-0.5,-10.6
CCC(=O)N1CCc2cc(-c3nc(NC(C)=O)sc3C)ccc21,0.1,7.3,0.6,80.0*
COc1ccc2cc3[n+](cc2c1OC)CCc1cc2c(cc1-3)OCO2,-0.2,2.4,0.0,56.1*!
C=CCOC(=O)C1=C(C)NC(=O)NC1c1ccc(OCCC)cc1 (stereo unspecified),0.6,3.4,-1.6,55.0*
CCC1CCC2(CC1)SCC(=O)N2c1ccccc1 (stereo unspecified),-0.1,7.3,4.6,2.3
Cc1ccc(-c2ncn(-c3ccc(Nc4nccc(-c5ccc(Cl)nc5)n4)cc3)n2)cn1,0.1,8.1,-0.5,-17.1
NC(=O)NCC12CC3CC(CC(C3)C1)C2,0.0,-9.0,1.4,-7.4
Cc1ccc(C)n1-c1ccc(Br)cc1C(=O)O,-0.8,82.0*,-0.7,-0.6
O=C(CNc1cccc2ccccc12)N/N=C/c1cc(Br)ccc1O,-0.3,8.8,0.2,33.5*
Cc1nc2ccc(NC(=O)NCCC3=CCCCC3)cc2s1,-0.3,-74.9,0.7,-17.3
COc1ccc(C)cc1S(=O)(=O)NCc1ccco1,0.0,-7.5,-0.6,-3.0
c1ccc(CN2CCC(Nc3nc(NC4CC4)c4ncn(-c5ccsc5)c4n3)CC2)cc1,0.0,-7.1,0.4,36.0*
CCOc1cc(C(Nc2cc(C)ccn2)c2ccc3cccnc3c2O)ccc1O (stereo unspecified),-0.5,68.7*,-0.6,1.6
COc1cc(OC)cc(-c2cc3nc4c(c(NCc5cccnc5)n3n2)CCC4)c1,-0.1,-3.8,-0.5,44.7*
CCN(CC)S(=O)(=O)c1cccc(-c2cn3cccnc3n2)c1,0.1,7.4,-1.3,6.9
Cc1ccccc1C(=O)NCCc1ccc(S(N)(=O)=O)cc1,0.0,4.5,-0.4,-1.6
CCc1ccccc1Nc1nc(N)nc(CCl)n1,0.4,12.8,0.5,44.8*
CN(C)C(=O)n1nnc2ccccc21,-0.1,14.2,-0.3,58.7*
CC[C@]1(O)C[C@H]2CN(CCc3c([nH]c4ccccc34)[C@H](C)[C@H]2c2cc3c(cc2OC)N(C)[C@H]2[C@@](O)(C(=O)OC)[C@H](C)[C@]4(CC)C=CCN5CC[C@]32[C@@H]54)C1,0.0,24.8,1.4,64.9*
Cc1ccccc1N(CC(=O)N1CCCC1)S(=O)(=O)c1ccc(Cl)cc1,0.1,18.9,-0.1,-11.6
CCCOC(=O)C1=C(C)NC2=C(C(=O)CC(c3ccc(OC)c(OC)c3)C2)C1c1cccc(C)c1 (stereo unspecified),-0.1,-9.6,1.8,32.9*
Cc1ccc(C(=O)Nc2nc3ccc(S(C)(=O)=O)cc3s2)cc1,-0.3,-10.0,0.5,-45.5
CC(C)(C)NC(=O)CC1(C(=O)O)CCCC1,-0.1,2.6,1.1,-0.9
SMILES,FBW7 act,MITF primary,GPR151 ag,TEAD-YAP inh
N#CC1C(=S)NC2=C(C1c1ccc(Cl)cc1Cl)N1CCC2CC1 (stereo unspecified),-0.2,-6.5,4.7,-1.2
CCCNc1ncnc2c1nc(NCCCN1CCCC1=O)n2C(C)C,0.2,8.5,-1.7,-19.4
O=NN(CCc1ccncc1)c1ccc(OCc2ccccc2)cc1,-0.1,1.3,0.4,37.7*
CC(=O)c1ccc(N=Nc2ccc(O)cc2)cc1,-0.1,15.8,-8.4,98.9*
CCOC(=O)/C(C#N)=C/c1cc(C)n(C2CCCC2)c1C,0.2,9.5,0.6,-23.2
COc1ccc(NC(=S)NCC(c2ccco2)N2CCCC2)cc1 (stereo unspecified),-0.1,6.1,-1.0,1.6
